From PubChem
Only some compounds are listed: those with a hit (about 2.7% of all), similar ones and a draw of the others.
GLP1R cytotox: cytotoxicity in counter-screen for GLP-1R inverse agonists; 0.13% of 410,000 active; Potency, µM (doses to about 38.3 µM), hits mostly inhibitors; HEK293 cAMP-luciferase reporter cells, luminescence, 24 h;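 further: loss of luciferase light is scored as toxicity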
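MLSMR compounds, 24 hr on cells at 37 deg C/5% CO2; luminescence after luciferase reagent (12 min RT). Inhibition counted as the undesired cytotoxic outcome.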
GLP-1R inv ag: inverse agonists of human GLP-1 receptor | HEK293 GLP-1R CRE-luciferase, luminescence, 24 h; GLP-1R form is constitutively active | Potency, µM (series often up to 38.3 µM), most hits filed as inhibitors | 1.6% of 410,000 active; further: nearly all actives have a fitted effect of over 55% in size
Target sequence (P43220 whole entry, looked up): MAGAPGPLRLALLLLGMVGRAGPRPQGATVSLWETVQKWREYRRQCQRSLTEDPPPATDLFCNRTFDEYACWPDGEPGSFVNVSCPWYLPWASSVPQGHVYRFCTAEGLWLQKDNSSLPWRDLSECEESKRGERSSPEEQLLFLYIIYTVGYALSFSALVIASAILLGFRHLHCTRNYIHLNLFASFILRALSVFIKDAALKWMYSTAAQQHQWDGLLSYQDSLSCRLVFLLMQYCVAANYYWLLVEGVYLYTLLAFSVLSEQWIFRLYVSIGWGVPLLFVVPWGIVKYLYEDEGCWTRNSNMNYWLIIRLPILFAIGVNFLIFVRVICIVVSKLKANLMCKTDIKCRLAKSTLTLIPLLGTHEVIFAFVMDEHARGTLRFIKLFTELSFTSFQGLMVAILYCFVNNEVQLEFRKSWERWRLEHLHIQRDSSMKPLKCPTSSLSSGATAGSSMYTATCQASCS
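Inverse agonism was detected as reduced cAMP-driven luciferase luminescence after 24 h compound treatment. The cells were HEK293 clones expressing constitutively active human GLP-1R with the reporter. Reporter-only and GPR119 cell lines served as counterscreen controls.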
BRCA1 expr up: BRCA1 expression activation; MCF7-BRCA1-FFLuc reporter, luminescence, 48 h; response scale: scaled: vehicle 0%, 10 µM genistein 100%; 1.1% of 380,000 active; Potency, µM (series often up to 46.1 µM), most hits filed as activators; further: nearly all actives have a fitted effect of over 80% in size
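Compounds are tested at multiple concentrations on MCF7 BRCA1-luciferase reporter cells seeded at 2000 per well; after 48 h, a single luminescence end-point is taken and curves fitted to the normalized data.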
GLP1R ag: agonists of human GLP-1 receptor; Potency, µM (doses to about 45.6 µM), hits mostly activators; 0.007% of 380,000 active; P43220; HEK293 GLP-1R CRE-luciferase, luminescence, 4-6 h; cells express a hypersensitive GLP-1R form; AID 624172
a7 integrin act: activates integrin-mediated alleviation for muscular dystrophy; Potency, µM (titrated, usually from 38.3 µM), hits mostly activators; 0.064% of 350,000 active; alpha7betagal myoblasts, beta-gal FDG fluorescence, 48 h; further: nearly all actives have a fitted effect of over 60% in size
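Alpha7betagal+/- myoblasts (passage 13) were plated 16-24 hr, then exposed to compounds (1:260 dilution of DMSO stock) for 48 hours at 37C. After MPER lysis, β-galactosidase reporter activity was read as FDG fluorescence (ex 480/em 540) after 30 minutes.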
A number is an active result; - = inactive; ? = inconclusive; . = no result given; [ ] = another dose, or the depositor's remark. The call rests on the fitted dose curve; in most records, active means well fitted curve in the direction sought with a large enough effect; inconclusive means small, poorly fitted or top-dose-only effect, or another doubt; inactive means no such curve, though single readings can be large; an effect the other way counts as inactive or inconclusive.

SMILES | GLP1R cytotox | GLP-1R inv ag | BRCA1 expr up | GLP1R ag | a7 integrin act
CC(C)(C)NCC(O)(c1ccc(Cl)cc1)c1ccc(Cl)cc1 | ? | 4.5µM | - | - | -
O=S(=O)(NC(=NC1CCCCC1)c1ccccc1F)c1ccccc1 | - | - | - | - | 10µM
Cc1ccc2c(CC(=O)Nc3ccc(S(=O)(=O)N4CCCC(C)C4)cc3)coc2c1 (configuration not stated) | - | 10µM | . | . | .
Cc1cccc(C)c1-n1nnnc1C(c1ccnc2ccccc12)N(C)Cc1ccc(Cl)c(Cl)c1 (configuration not stated) | - | - | - | - | .
Cc1ccc(S(=O)(=O)c2c(C)cc(C)nc2Oc2cccc(C(F)(F)F)c2)cc1 | - | 5µM | - | - | -
Cc1ccccc1CNC(=O)c1oc2c(c1C)-c1[nH]ncc1CC2 | - | - | . | . | .
Cc1ccc(C)c(OCc2cc(C(=O)N3CCN(C(=O)c4ccco4)CC3)no2)c1 | - | - | ? | - | -
CC1=C(C(=O)Nc2cccc(F)c2)C(c2ccsc2)C2=C(CC(C)(C)CC2=O)N1 (configuration not stated) | - | 4µM | - | - | -
Cc1ccc(N2CCN(C(=O)c3c(C)oc4ncnc(N5CCCCC5)c34)CC2)c(C)c1 | - | ? | - | . | .
CCOc1cc2[nH]c(=O)n(CCCCC(=O)N3CCN(c4ccccc4)CC3)c(=O)c2cc1OCC | - | - | . | . | .
Cc1ccc(Cc2c(-c3cccc(Cl)c3)nc3cc(C)c(Br)c(C)n23)cc1 | - | 3.16µM | - | - | .
Cc1c(O)c2c(c(C(=O)/C=C/c3ccccc3)c1O)OC(C)(C)C=C2 | . | . | - | . | .
Cc1ccc2c(c1)[C@H]1[C@H](CO2)[C@H](c2ccccc2)[C@]2(C)C(=O)Nc3ccc(Cl)cc3C(=O)N12 | - | 6.31µM | - | - | -
CC1(C)CC(=O)c2c(O)cc(OCc3ccc(Br)cc3)cc2O1 | - | - | 3.5µM | - | -[7.66 µM]
O=C(O)c1ccc(OCc2ccc(C(=O)O)o2)cc1 | - | - | ? | - | -
Clc1ccc(-c2noc(CN3CCOCC3)n2)cc1 | - | - | 7.9µM | - | -
CN(C)C(=O)c1cccc(COc2ccc(N3C(N)=NC(N)=NC3(C)C)cc2Cl)c1 | - | 2.2µM | - | - | ?
CCOc1ccc(OCc2ccc(C(=O)NCc3cccnc3)o2)cc1 | - | - | 11µM | - | -
COc1ccc(-n2cc(-c3ccccc3)c3c(Nc4ccc(OC)c(OC)c4)ncnc32)cc1 | - | - | . | . | .
COc1ccccc1C(=O)NCC(=O)N1CCN(c2ncccn2)CC1 | - | - | - | - | -
O=[N+]([O-])c1ccc2c(c1)C(N1CCN(CCO)CC1)Cc1ccc(F)cc1S2 (configuration not stated) | - | ? | - | - | .
N#CCc1ccc(NC(=O)/C=C/c2ccc([N+](=O)[O-])o2)cc1 | 4µM | - | - | - | -
CC(C)(O)C(=O)N/N=C\c1ccc(OC/C=C/c2ccccc2)cc1 | - | - | ? | - | -
C=C(C)COc1ccc(-c2[nH]ncc2Oc2cccc(OC)c2)c(O)c1 | ? | 10µM | - | - | -
CN(C(=O)CSc1nc2ccc(NC(=O)CCc3ccccc3)cc2s1)c1ccccc1 | ? | 8.9µM | - | . | .
SMILES | GLP1R cytotox | GLP-1R inv ag | BRCA1 expr up | GLP1R ag | a7 integrin act
CCCc1cc(=O)n2[nH]c(-c3ccc(C)cc3)cc2n1 | - | - | 1.4µM | - | -
c1ccc2oc(-c3[nH]ncc3CN3CCSCC3)cc2c1 | - | ? | - | - | -
CCOC(=O)C1CCN(C(=O)CC(C)c2ccccc2)CC1 (configuration not stated) | - | ? | - | - | -
O=C(c1cnn(-c2ccccc2)c1)c1ccccc1O | - | ? | ? | - | -
Cc1ccccc1C(=O)NC(=S)Nc1sc2c(c1C#N)CCC(C)C2 (configuration not stated) | - | - | - | - | -
Cc1ccc(NC(=O)c2ncoc2-c2ccco2)cc1Cl | - | - | - | . | .
Cc1ccc(CSc2nc3cccnc3n2Cc2ccc(C(=O)NC3CCCCC3)cc2)cc1 | - | - | . | . | .
O=C(CN1c2ccccc2Sc2ccccc21)N/N=C/c1ccc([N+](=O)[O-])cc1 | - | 13µM | - | - | -
CC(C)CC(=O)Nc1cccc(-c2csc(-c3ccccc3)n2)c1 | - | 10µM | - | - | -
C/C(=C\[C@@H](NP(=O)(c1ccccc1)c1ccccc1)c1ccccc1)CO[Si](c1ccccc1)(c1ccccc1)C(C)(C)C | - | 7.9µM | - | - | -
c1ccc2oc(-c3ccn[nH]3)cc2c1 | - | - | 4.5µM | - | -
O=C(Nc1ccc2ccccc2c1)c1ccc(Cl)cc1 | - | - | ? | - | -
CCCOc1ccc(NC2=CC(=O)CC(C)(C)C2)cc1 | - | - | - | - | -
CC(C)(CNC(=O)c1ccc(-c2ccccc2Cl)o1)N1CCOCC1 | - | ? | 10µM | - | -
CCCCOc1ccc(CSc2ncn[nH]2)cc1 | - | - | 7.1µM | - | -
CC[N+]1(CC)CCC(=C(c2ccccc2)c2ccccc2)C1C (configuration not stated) | . | . | . | - | .
CCn1c(-c2cc(-c3ccc(OC(C)C)cc3)nc3ccccc23)n[nH]c1=S | - | - | 7.1µM | - | -
CCOC(=O)c1ccc(NC(=O)c2ccc(NC(=O)c3ccccc3)cc2)cc1 | - | - | - | - | -
COc1ccc(CN(C)C(=O)C(Cc2ccccc2)NC(=O)c2ccccc2)c(OC)c1OC (configuration not stated) | - | ? | - | - | -
COc1cccc(-c2nn(Cc3ccccc3)cc2CO)c1 | - | - | 13µM | - | -
COc1ccccc1CNC(=O)c1cc2c(=O)n(Cc3cccs3)ccc2nc1C | - | ? | . | . | .
O=C(Nc1cc2ccccc2oc1=O)c1ccccc1 | - | 7.9µM | - | - | -
O=C1/C(=C/c2cccc([N+](=O)[O-])c2)CCc2ccccc21 | - | - | - | - | -
COc1ccccc1C(CNC(=O)c1ccc(-c2ccccc2Cl)o1)N1CCCC1 (configuration not stated) | ? | 4.5µM | - | - | -
CCOc1cc(CNCCO)cc(Br)c1OCc1ccccc1Cl | ? | ? | - | - | -
SMILES | GLP1R cytotox | GLP-1R inv ag | BRCA1 expr up | GLP1R ag | a7 integrin act
CCCn1c(SCc2nc(-c3cc(OC)ccc3OC)no2)nnc1-c1ccc(Cl)cc1 | - | - | . | . | .
CCc1ccc(C2=CC(c3cccc(C)c3)n3c(nc4ccccc43)N2)cc1 (configuration not stated) | - | ? | . | . | .
Cc1ccc(NC(=O)Nc2cccc(F)c2)nc1 | - | - | 3.2µM | - | -
Cc1ccc(NC(=O)Cn2ncc3c4ccccc4n(Cc4ccccc4)c3c2=O)cc1Cl | - | - | . | . | .
CCc1ccccc1NC(=O)c1ccc(=O)n(Cc2ccc(F)cc2)c1 | - | - | - | - | .
CCCOc1ccc(CSc2nc3ccccc3[nH]2)cc1 | - | - | - | - | -
C=CC[C@H](CC(=O)N(CCO)Cc1ccccc1)C(=O)NC[C@@H](OC(=O)[C@@H](CC=C)Cc1ccc(F)cc1)c1ccccc1 | - | 3.2µM | - | - | -
CC(=O)N/N=C\c1ccccc1OC/C=C/c1ccccc1 | - | - | 2.8µM | - | -
